# According to PubChem BioAssay (NCATS):
# Results filed as inconclusive are left out. Where a call stands in place of a potency, no number is given. Calls of active or inactive are those of the source. Calls follow the shape of the dose curve; as a rule, active = well fitted activation curve with a large enough effect in the repeat runs; inconclusive = weak or mixed curves; inactive = flat fitted curve, though single readings scatter.
# Test: qHTS assay for small molecule agonists of the antioxidant response element (ARE) signaling pathway measured by Nrf2-dependant transcriptional activity (AID 720636)
# Conditions: ARE-luc HepG2, Nrf2 luciferase reporter, 16 h; series mostly up to 92.4 µM
# Excerpt: National Center for Advancing Translational Sciences [NCATS] NIH Chemical Genomics Center [NCGC] U.S. Environmental Protection Agency [EPA] National Institutes of Environmental Health Sciences [NIEHS] National Toxicology Program [NTP] Assay Overview: The antioxidant response element (ARE) signaling pathway plays an important role in the cellular anti-oxidant defense. Exposure to stressors which are exogenous like ionizing radiations, chemicals, U-V light, and endogenous like cell signaling, metabolic processes or inflammation, reactive oxygen species (ROS), can induce oxidative stress in the cells. Oxidative stress has been implicated in the pathogenesis of a variety of diseases ranging from cancer to neurodegeneration. ARE-luc HepG2 cell line (Simmons et al., Current Chemical Genomics, 5:1-12, 2011) has been used for identifying the chemicals that induce oxidative stress. The cell line has an Nrf2-responsive luciferase reporter gene that has been engineered to measure Nrf2-dependant transcriptional activity.
# Assay Protocol Summary: For measuring ARE induction; 2,000 ARE-luc HepG2 cells in 5 uL of assay medium containing 1% dialyzed FBS per well were dispensed into white wall/solid bottom 1536-well plates using a Flying Reagent Dispenser (FRD) (Aurora Discovery). The assay plates were incubated for 6 hr at 37 C to allow cell attachment to the well bottom, followed by the transfer of 23 nL compound or DMSO vehicle by a pin tool (Kalypsys). The plates were incubated for 16 hr at 37 C and 5% CO2, followed by the addition of 5 uL of ONE-GloTM luciferase reagent (Promega) into each well using FRD. After 30 min room temperature incubation, plates were read on a ViewLux plate reader (PerkinElmer).
# Potency is read from the fitted curve at half-maximal effect.
row,SMILES,Potency
1,C#C[C@]1(O)CC[C@H]2[C@@H]3CCc4cc(O)ccc4[C@H]3CC[C@@]21C,inactive
2,S=c1[nH]c2ccccc2s1,inactive
3,CCCCCCCCCCCCCCCCCC(=O)O,inactive
4,c1cnc2c(c1)ccc1cccnc12,inactive
5,CN1CCC[C@H]1c1cccnc1,inactive
6,CN(C)c1ccc(N=NS(=O)(=O)O)cc1,54.5 µM (active)
7,Nc1cc(-c2ccncc2)c[nH]c1=O,inactive
8,O=C(O)c1ccccc1Nc1cccc(C(F)(F)F)c1,inactive
9,O=C(O)/C=C\C(=O)O,inactive
10,c1ccc2sc(SSc3nc4ccccc4s3)nc2c1,inactive
11,CCCOC(=O)c1ccc(O)cc1,inactive
12,C=CCCCCCCCCC(=O)O,inactive
13,CCCCCCCCCCCCCCCC(=O)OC(C)C,inactive
14,NCCO,inactive
15,COc1cc(/C=C/C(=O)CC(=O)/C=C/c2ccc(O)c(OC)c2)ccc1O,21.1 µM (active)
16,O=C1CN(/N=C/c2ccc([N+](=O)[O-])o2)C(=O)N1,inactive
17,Nc1nc2ccc([N+](=O)[O-])cc2s1,inactive
18,Nc1ccc(O)c(C(=O)O)c1,inactive
19,O=C(O)c1cc(O)c(O)c(O)c1,inactive
20,CN1[C@@H]2CC[C@H]1CC(OC(=O)C(CO)c1ccccc1)C2 (some centres undefined),inactive
21,CN(C)c1ccc(C(=C2C=CC(=[N+](C)C)C=C2)c2ccccc2)cc1,inactive
22,O=C(O)[C@H](O)[C@@H](O)[C@H](O)[C@H](O)CO,inactive
23,O=C(OCc1ccccc1)c1ccccc1,inactive
24,CC1(C)S[C@@H]2[C@H](NC(=O)[C@H](N)c3ccccc3)C(=O)N2[C@H]1C(=O)O,inactive
25,O=C(Nc1ccccc1)c1cc([N+](=O)[O-])ccc1Cl,3.06 µM (active)
26,N=C1N=C(N)c2cc3ccccc3cc21,inactive
27,CC(C)NCC(O)COc1cccc2ccccc12 (centres undefined),inactive
28,CC(C)OC(=O)c1cc(C(=O)OC(C)C)cc([N+](=O)[O-])c1,inactive
29,CN(C)CCC(c1ccc(Cl)cc1)c1ccccn1 (centres undefined),inactive
